Source: PubChem BioAssay AID1851 (National Center for Advancing Translational Sciences (NCATS), 2009)
Out of some 16,000 compounds screened, about 5,800 (36%) were called active. Not shown: some 23% with an inconclusive outcome. Calls come from the whole dose curve; as a rule, active = well fitted curve in the direction sought with a large enough effect; inconclusive = small, poorly fitted or top-dose-only effect, or effect the other way; inactive = no such curve, though single readings can be large or run the other way. Some of the results follow.

Target: Cytochrome P450 2C19 (Homo sapiens) (UniProt P33261)
Sequence (P33261 whole entry, looked up): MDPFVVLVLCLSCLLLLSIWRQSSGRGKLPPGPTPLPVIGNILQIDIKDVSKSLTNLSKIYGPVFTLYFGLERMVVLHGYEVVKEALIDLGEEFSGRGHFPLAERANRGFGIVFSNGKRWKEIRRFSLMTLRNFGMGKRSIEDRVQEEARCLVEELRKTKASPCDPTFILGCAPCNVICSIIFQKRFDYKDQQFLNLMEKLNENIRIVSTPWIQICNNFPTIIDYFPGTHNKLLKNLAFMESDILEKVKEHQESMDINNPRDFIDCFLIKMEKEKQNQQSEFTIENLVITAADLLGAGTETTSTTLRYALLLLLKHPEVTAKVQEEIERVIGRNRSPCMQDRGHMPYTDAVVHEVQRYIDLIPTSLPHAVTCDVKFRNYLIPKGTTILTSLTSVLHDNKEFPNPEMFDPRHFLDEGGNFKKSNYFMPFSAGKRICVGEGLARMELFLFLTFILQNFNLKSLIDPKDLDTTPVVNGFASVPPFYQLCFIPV
Assay: Cytochrome panel assay with activity outcomes
Conditions: recombinant CYP, pro-luciferin dealkylation, luminescence, p450-cyp2c19; series mostly up to 57.1 µM
% is set by controls: 0 for no effect and ±100 for the full control effect.

Row | SMILES | AC50 | activity, negative = inhibition
1 | O=C(OCc1cccc(F)c1)c1ccc2c(c1)-c1ccccc1C2=O | 11200 nM (active) | –
2 | NC(N)=N/N=C(\c1ccc(Cl)cc1)C1CC1 | – | -27.1% [at 11.4 µM] (inactive)
3 | COc1ccc([C@@H]2Sc3ccccc3N(CCN(C)C)C(=O)[C@@H]2OC(C)=O)cc1 | inactive | –
4 | COc1ccc(CNn2c(C)nc3ccccc3c2=O)cc1 | 316 nM (active) | –
5 | O=C(O)CCc1ccc(-c2ccccc2)[nH]1 | – | -7.89% [at 11.4 µM] (inactive)
6 | Cc1cc(C)c(NC(=O)C[C@H](CC(=O)O)c2cccc3ccccc23)c(C(=O)N2CCC3(CCCC3)CC2)c1 | inactive | –
7 | O=C(Nc1ccccc1C(=O)Nc1ccc2c(c1)OCO2)c1ccco1 | 3160 nM (active) | –
8 | COc1ccc(O[C@H]2C=C[C@@H](c3ccccc3)O[C@@H]2CO/N=C(\C)CCN2CCCc3nc(C)c(C)cc32)cc1 | 398 nM (active) | –
9 | Cn1c(=O)oc2cc(S(=O)(=O)NCCC(=O)N3CC=C(c4ccccc4)CC3)ccc21 | 6310 nM (active) | –
10 | CC[n+]1c(/C=C/Nc2ccccc2)oc2ccccc21 | inactive | –
11 | CO/N=C(\C(=O)N[C@@H]1C(=O)N2C(C(=O)O)=C(COC(C)=O)CS[C@@H]12)c1csc(N)n1 | inactive | –
12 | Cc1cc(N2CCOCC2)nc2ccc(Cc3ccc4nc(N5CCOCC5)cc(C)c4c3)cc12 | – | -39.6% [at 11.4 µM] (inactive)
13 | CCOC(=O)c1cnc(SCCc2ccccc2)nc1N | 7940 nM (active) | –
14 | COC(=O)C/C=C\[C@@H](C)[C@@H](/C=N\O[C@@H](C)c1cn([C@H]2COC[C@H]2O)nn1)NS(=O)(=O)c1ccc(C)cc1 | – | -9.22% [at 11.4 µM] (inactive)
15 | Nc1ncnc2c1nc(Sc1ccc(Cl)cc1)n2[C@@H]1O[C@H]2COP(=O)(O)O[C@@H]2[C@H]1O | inactive | –
16 | COc1ccc(CNc2ccnc(-c3ccccc3C(F)(F)F)n2)c(OC)c1 | 10000 nM (active) | –
17 | O=C(O)c1ccccc1-c1ccccc1C(=O)Nc1ccccc1 | inactive | –
18 | C[C@@H](C(=O)Nc1ccc2ccccc2c1)[C@@H]1C[C@@]1(C)[C@@H](NS(=O)(=O)c1ccc(-c2ccccc2)cc1)c1ccccc1 | inactive | –
19 | CC1(C)CC(=O)C2=C(C1)Oc1nc3ccccc3cc1C2C(C#N)C#N (stereo not drawn) | inactive | –
20 | CCOCCCN1C(=O)CN(C2CCCCC2)C(=O)C1c1ccc(OCC)c(OC)c1 (stereo not drawn) | inactive | –
21 | CCC(=O)NC(=S)Nc1ccc(S(=O)(=O)NC(C)=O)cc1 | inactive | –
22 | CN(CC(=O)N1CCN(c2ccccc2)CC1)S(=O)(=O)c1cnc[nH]1 | 2240 nM (active) | –
23 | c1cncc(-c2cncnc2-n2ccnc2)c1 | inactive | –
24 | CCn1c(-c2ccccc2Cl)nn(CC(=O)Nc2cc(Cl)ccc2Cl)c1=S | 1780 nM (active) | –

Row | SMILES | AC50 | activity, negative = inhibition
25 | C/C(CCN1CCCCc2nc(C)c(C)cc21)=N\OC[C@@H](O)COCc1ccco1 | – | 11% [at 11.4 µM] (inactive)
26 | O=C(N/N=C\c1cn(-c2ccccc2)nc1-c1ccccc1)c1ccc(Br)o1 | 2000 nM (active) | –
27 | CCN(CCO)C[C@H]1CCC[C@H]2CCCC[C@@H]21 | – | 12.1% [at 11.4 µM] (inactive)
28 | COc1ccccc1CNc1ncncc1-c1ccccc1C(F)(F)F | 1580 nM (active) | –
29 | C/C(=N\NC(=S)Nc1cccc(C)c1)c1ccccc1 | 447 nM (active) | –
30 | CC(C)N1CCC(=NNC(=O)c2ccc(Br)o2)CC1 | inactive | –
31 | Cc1ccc(NNS(=O)(=O)c2ccc(C)cc2)cc1 | 7080 nM (active) | –
32 | N#CCCn1c(=O)c(-c2cccc(C#N)c2)nc2cnc(Oc3cccc(Cl)c3)nc21 | inactive | –
33 | CCOC(=O)CCCc1c[nH]c2ccccc12 | 5010 nM (active) | –
34 | COC(=O)c1ccc(Oc2nc(N(C)C)nc(N3CCOCC3)n2)cc1 | 14100 nM (active) | –
35 | NS(=O)(=O)c1ccc(NCc2cnc3ccccc3n2)cc1 | – | 20.6% [at 11.4 µM] (inactive)
36 | Cc1ccccc1OCCNC(=O)c1ccccc1Sc1ccccc1C#N | 8910 nM (active) | –
37 | COc1ccc(O[C@H]2C=C[C@@H](c3ccccc3)O[C@H]2CO/N=C2/c3cc(OC)ccc3O[C@@H](c3cccc(OC)c3)[C@H]2O)cc1 | 501 nM (active) | –
38 | O=c1cnc2cnc(Oc3ccccc3)nc2n1Cc1cccs1 | 1260 nM (active) | –
39 | Cc1cccc(-n2ncc3c(Nc4c(C)n(C)n(-c5ccccc5)c4=O)ncnc32)c1 | inactive | –
40 | Cc1noc(C)c1-c1ccc2ncnc(N(C)Cc3ccco3)c2c1 | 5010 nM (active) | –
41 | Nc1ncc(-c2ccccc2)n1CC1CCCO1 (stereo not drawn) | 5620 nM (active) | –
42 | c1cncc(-c2cc(-c3cc(-c4cccnc4)n[nH]3)[nH]n2)c1 | – | -4.18% [at 11.4 µM] (inactive)
43 | Cc1ccc(NC(=O)CSc2nnc(-c3ccncc3)o2)cc1 | inactive | –
44 | COc1ccc(/C=N/NC(=S)NC2CCS(=O)(=O)C2)cc1OC (stereo not drawn) | inactive | –
45 | COc1ccc(CNc2ccnc(-c3ccccc3Cl)n2)c(OC)c1 | 1260 nM (active) | –
46 | COc1cc(C=O)ccc1OCCCOc1ccccc1C(=O)O | inactive | –
47 | COC(=O)Nc1nc2ccc(C(=O)c3cccs3)cc2[nH]1 | – | -12.3% [at 25.6 µM] (inactive)
48 | O=[N+]([O-])c1cccc(-c2nc(-c3ccncc3)no2)c1 | 891 nM (active) | –

Row | SMILES | AC50 | activity, negative = inhibition
49 | Cc1ncc([N+](=O)[O-])n1CCO | – | 5.25% [at 25.6 µM] (inactive)
50 | Cc1nn(-c2nc3ccccc3[nH]2)c(N)c1-c1ccc(Cl)cc1 | 4470 nM (active) | –
51 | CN1CCC[C@@H](CC2c3ccccc3Sc3ccccc32)C1 | inactive | –
52 | c1ccc(CCNc2ccccn2)nc1 | – | 10.5% [at 11.4 µM] (inactive)
53 | Cc1ccc(CSc2nnc(-c3ccncc3)n2CC2CCCO2)cc1 (stereo not drawn) | 4470 nM (active) | –
54 | CC(C)C1NC(=S)N(Cc2ccccc2)C1=O (stereo not drawn) | 2000 nM (active) | –
55 | O=C(Nc1cccc(OC(=O)c2cccnc2)c1)c1cccnc1 | inactive | –
56 | O=C(O)C1=CCNCC1 | inactive | –
57 | Nc1c(-c2cccs2)cnn1-c1nc(-c2ccc(Cl)cc2Cl)cs1 | 70.8 nM (active) | –
58 | Cc1cccc(C(=O)O)c1C[C@H]1NCC[C@H]2c3ccccc3N[C@@H]12 | – | 3.69% [at 11.4 µM] (inactive)
59 | CCCC(=O)NC(Nc1ccccc1F)C(Cl)(Cl)Cl (stereo not drawn) | 2820 nM (active) | –
60 | Nc1ncnc2c1ncn2[C@@H]1O[C@@H](C(=O)NC2CC2)[C@H](O)[C@@H]1O | inactive | –
61 | CCOC(=O)O[C@]1(C(=O)COC(=O)CC)CC[C@@H]2[C@@H]3CCC4=CC(=O)C=C[C@@]4(C)[C@H]3[C@H](O)C[C@]21C | inactive | –
62 | Cc1nc2ccccc2c(=O)n1NC(=O)c1ccccc1Cl | 20000 nM (active) | –
63 | CCN(CC)CCOC(=O)c1cc(Cl)c(N)cc1OC | inactive | –
64 | COc1cccc(-c2cc(C(F)(F)F)nc(N3CCN(c4ccccc4)CC3)n2)c1 | 8910 nM (active) | –
65 | COc1ccc(O[C@H]2C=C[C@@H](c3ccccc3)O[C@H]2CO/N=C\C[C@@H]2C=C[C@H](OC(C)=O)[C@H](COC(C)=O)O2)cc1 | 794 nM (active) | –
66 | CCCc1cc(=O)oc2cc(OCc3nn[nH]n3)ccc12 | 25100 nM (active) | –
67 | CCc1ccccc1NC(=O)c1ccc(-n2c(C)ccc2C)cc1 | 15800 nM (active) | –
68 | S=C(S)NCCCn1ccnc1 | – | -30% [at 11.4 µM] (inactive)
69 | O=C(Nc1cccc(C(=O)Nc2ccc(S(=O)(=O)O)c3cc(S(=O)(=O)O)cc(S(=O)(=O)O)c23)c1)Nc1cccc(C(=O)Nc2ccc(S(=O)(=O)O)c3cc(S(=O)(=O)O)cc(S(=O)(=O)O)c23)c1 | inactive | –
70 | O=c1cnc2cnc(Nc3ccccc3)nc2n1CCc1ccccc1 | 2000 nM (active) | –
71 | Cc1cc(N2CCOCC2)ccc1/C=C1\SC(=O)N(C(C)C)C1=O | 10000 nM (active) | –
72 | c1ccc2c3c([nH]c2c1)[C@@H]1[C@H]2CC[C@H]([C@H]4CCCN[C@H]42)N1CC3 | – | 1.6% [at 25.6 µM] (inactive)

Row | SMILES | AC50 | activity, negative = inhibition
73 | O=C(c1cccc(F)c1)N1CCC2(CCCN(Cc3cc(C(F)(F)F)cc(C(F)(F)F)c3)C2)CC1 | inactive | –
74 | CCOC(=O)c1c(NC(=O)c2c(Br)cnn2C)c(C#N)nn1-c1ccccc1 | 11200 nM (active) | –
75 | CCOC(=O)C1(N(CC)CC)Sc2cc(C)ccc2NC1=O (stereo not drawn) | 89.1 nM (active) | –
76 | COc1ccc(C(=O)N2CCC[C@@]3(CCN(Cc4ccc(C#N)cc4)C3)C2)cc1 | inactive | –
77 | O=C(NC(NC(=S)Nc1cc(Cl)ccc1Cl)C(Cl)(Cl)Cl)c1ccco1 (stereo not drawn) | 1580 nM (active) | –
78 | N/N=C1/CC(=O)NC(=O)N1 | – | -9.46% [at 11.4 µM] (inactive)
79 | CCOc1cc(CC(=O)N[C@@H](CC(C)C)c2ccccc2N2CCCCC2)ccc1C(=O)O | inactive | –
80 | Cc1cccc(NC(=O)C2(c3ccc([N+](=O)[O-])cc3)CCCC2)c1 | 891 nM (active) | –
81 | CC(C)=CCNc1ncnc2nc[nH]c12 | – | 26.8% [at 11.4 µM] (inactive)
82 | CC(=O)Nc1ccc(N2C(=O)CC(c3ccccc3)CC2=O)cc1 | inactive | –
83 | CCCCCC(=O)O[C@H](CC(=O)O)C[N+](C)(C)C | inactive | –
84 | COc1cccc(Cn2c(=O)c(-c3cc(F)cc(F)c3)nc3cnc(N(C)C)nc32)c1 | inactive | –
85 | N#C/C(=C\c1cc([N+](=O)[O-])c(N2CCCCC2)cc1N1CCCCC1)c1nn(-c2ccccc2)c(N)c1C#N | 282 nM (active) | –
86 | COc1ccc(Cl)cc1NC(=O)C12CCC(C)(C(=O)O1)C2(C)C (stereo not drawn) | 1260 nM (active) | –
87 | c1ccc(CCSc2nccn2-c2ccccc2)cc1 | 1260 nM (active) | –
88 | Cc1ccc(C2=Nc3ccccc3S[C@@H](c3cccc([N+](=O)[O-])c3)C2)cc1 | 3980 nM (active) | –
89 | CCn1c(=O)c2[nH]c(-c3ccccc3)nc2n(CC)c1=O | inactive | –
90 | CN1CCN(CC(=O)N2c3ccccc3Sc3cc4ccccc4cc32)CC1 | – | -1.84% [at 11.4 µM] (inactive)
91 | Cn1c(=O)c(-c2ccc(Cl)cc2)nc2cnc(OCc3ccccc3)nc21 | inactive | –
92 | Oc1[nH]c2ccccc2c1/C=N/c1nccs1 | 14100 nM (active) | –
93 | Cc1ccc(Oc2ccccc2/C=C2\SC(=O)N(C)C2=O)cc1 | 6310 nM (active) | –
